Compounds with a hit are over-represented: about 5.7% of the library has one in this group of screens.
DAX1 inh-1: DAX1 (NR0B1) inhibition, primary screen; HEK293T StAR-luciferase reporter, SF-1/DAX-1 repression relief; inhibition, % at 6.8 µM; actives 1.1% (n = 370,000);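 active = inhibition above the mean over all tested compounds plus 3 SD, cut at about 3.6% in these data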;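 note: 0% = DAX-1 cells with DMSO and 100% = cells lacking DAX-1 with DMSO; higher inhibition means more luminescence from relief of DAX-1 repression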
AHR activator: human AHR activation | P35869 | AHR-responsive luciferase reporter cells, luminescence | activation, % at 5 µM | actives 2.5% (n = 320,000) | AID 2796; in the data active = activation above about 47%;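 note: 0% = vehicle wells and 100% = reference agonist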
Target sequence (P35869 whole entry, looked up): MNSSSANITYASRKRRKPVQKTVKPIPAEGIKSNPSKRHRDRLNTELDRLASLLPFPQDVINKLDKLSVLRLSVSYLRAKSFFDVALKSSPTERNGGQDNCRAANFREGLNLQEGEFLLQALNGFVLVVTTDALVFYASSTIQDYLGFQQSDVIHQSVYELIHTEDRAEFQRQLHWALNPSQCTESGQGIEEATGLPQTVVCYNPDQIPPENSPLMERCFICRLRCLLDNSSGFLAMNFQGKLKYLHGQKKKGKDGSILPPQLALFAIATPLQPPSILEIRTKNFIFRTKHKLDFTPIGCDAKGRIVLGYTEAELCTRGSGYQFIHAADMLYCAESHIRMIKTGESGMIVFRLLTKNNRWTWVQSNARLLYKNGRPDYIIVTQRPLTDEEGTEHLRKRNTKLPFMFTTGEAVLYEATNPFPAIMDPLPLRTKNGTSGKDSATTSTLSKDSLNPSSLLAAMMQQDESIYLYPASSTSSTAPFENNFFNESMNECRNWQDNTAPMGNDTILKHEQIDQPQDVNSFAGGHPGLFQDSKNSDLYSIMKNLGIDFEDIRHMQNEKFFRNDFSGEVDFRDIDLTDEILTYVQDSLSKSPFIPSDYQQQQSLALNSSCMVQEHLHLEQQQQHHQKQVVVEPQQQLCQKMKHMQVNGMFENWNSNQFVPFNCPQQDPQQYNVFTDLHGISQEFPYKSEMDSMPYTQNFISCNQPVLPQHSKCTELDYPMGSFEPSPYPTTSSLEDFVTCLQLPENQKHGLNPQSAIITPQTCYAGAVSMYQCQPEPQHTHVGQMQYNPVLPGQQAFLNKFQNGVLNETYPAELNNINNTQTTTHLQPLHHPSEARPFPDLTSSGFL
hcDAF-12 act: activates DAF-12 receptor from parasite H. contortus; actives 1.4% (n = 370,000); activation, % at 6.8 µM; HEK293 hcDAF-12 lit1-tk-luc reporter, luminescence; 0% DMSO, 100% Δ7-dafachronic acid; AID 652067;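 active = activation above the mean of all tested compounds plus 3 SD, cut at about 5.5% in these data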;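 note: 100% = response to 3 µM Δ7-dafachronic acid high control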
DAX1 inh-2: inhibits human nuclear receptor DAX1; HEK293 Gal4-DAX1 luciferase reporter, luminescence; inhibition, % at 6.75 µM; actives 0.99% (n = 340,000); AID 504766;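 active = inhibition above the mean over all tested compounds plus 3 SD, cut at about 4.2% in these data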;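 note: 0% = DAX1-transfected cells with DMSO and 100% = empty-vector control cells with DMSO; inhibition shows as a rise in luminescence from relieved DAX1 repression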
hgDAF-12 ag: activates the H. glycines DAF-12 receptor ligand-binding domain; actives 1.8% (n = 370,000); AID 687014; activation, % at 6.8 µM; HEK293 GAL4-hgDAF12 UAS-luciferase reporter, agonist luminescence; normalized to butyrate control;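 active = activation above a cutoff set at the mean of all screened compounds plus 3 SD, cut at about 10% in these data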;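 note: 0% = DMSO wells and 100% = sodium butyrate wells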
ssDAF-12 act: activates DAF-12 receptor from parasite S. stercoralis; HEK293 ssDAF-12/GRIP1 lit1-tk-luc reporter, luminescence; % of 3 µM dafachronic acid response; activation, % at 6.8 µM; actives 1% (n = 370,000); AID 652126;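 active = activation above the mean over all tested compounds plus 3 SD, cut at about 0.9% in these data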;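 note: 0% = DMSO-only wells and 100% = 3 µM delta7-dafachronic acid wells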
* = called active by the depositor; · = no result given.

SMILES	DAX1 inh-1	AHR activator	hcDAF-12 act	DAX1 inh-2	hgDAF-12 ag	ssDAF-12 act
Cc1ccccc1Cn1cc(NC(=O)c2cc(-c3cccs3)on2)cn1	-2.5	13.5	-2.7	-0.7	0.7	-1.9
COc1ccccc1NS(=O)(=O)c1cccc(C(=O)OCc2nc3ccccc3s2)c1	1.0	23.9	5.6*	1.4	4.8	2.7*
O=C(NCC(=O)N(CC1CCCO1)C(C(=O)NC1CCCCC1)c1ccccc1)c1cccs1 (configuration not stated)	0.0	0.8	-2.2	-1.2	-2.6	-1.6
CCCN(C1CCS(=O)(=O)C1)S(=O)(=O)c1cc(OC)ccc1OC (configuration not stated)	-0.3	-1.6	-0.8	-0.1	-0.7	-1.9
Cn1nnc(NC(=O)c2ccc(C(C)(C)C)cc2)n1	1.2	21.9	1.4	1.6	9.0	-0.7
CSc1ccc(/C=N/NC(=O)c2ccc(O)cc2)cc1	1.6	15.3	2.6	1.6	11.8*	-0.9
COc1ccc(C(=O)Nc2cccc3nc(C)ccc23)c(OC)c1	-0.3	71.8*	-1.3	-0.9	0.0	-1.2
Cc1ccnc(NC(=O)CNC(=O)Cc2cccc3ccccc23)c1	3.4	6.2	2.5	2.9	8.7	1.3*
O=C(NCCN1C(=O)C2C3C=CC(C3)C2C1=O)Nc1ccccc1 (configuration not stated)	1.6	-2.0	-0.9	0.5	1.4	-1.8
Cc1cccc2c(C(=O)O)c3cccc(C)c3nc12	0.4	0.1	5.2	-0.2	6.9	1.3*
O=C(NCCN1C(=O)S/C(=C\c2ccc(Cl)c(Cl)c2)C1=O)c1ccc2c(c1)C(=O)N(Cc1ccncc1)C2=O	1.3	0.8	-1.2	0.0	1.3	0.2
O=C(NC(=O)c1ccccc1O)c1ccc2c(c1)CCO2	1.6	8.9	3.6	-1.5	12.5*	1.0*
CCOC(=O)c1ccc(NC(=O)c2ccc(NS(C)(=O)=O)cc2)cc1	-0.1	0.5	-1.0	-0.7	-1.9	-1.6
Cc1nn(C)cc1/C=N/NC(=O)c1ccco1	1.1	3.4	1.7	4.9*	7.7	-0.7
CC(NC(=O)CSc1ncccc1C(=O)O)C1CC2CCC1C2 (configuration not stated)	-0.1	0.6	-0.5	5.1*	-0.3	-0.9
Cc1c(/C=N/NC(=O)C(NC(=O)c2ccc3c(c2)OCO3)C(C)C)c2ccccc2n1C (configuration not stated)	-0.7	51.5*	-1.2	-1.5	0.6	-1.3
O=C(Nc1ccc(C(F)(F)F)cc1)c1ccccc1Br	1.0	28.5	1.2	1.1	6.5	-1.2
O=C(/C=C/c1cccs1)Nc1cccnc1	2.6	56.2*	2.6	-1.1	8.2	-0.4
O=[N+]([O-])c1cc(Br)cc(C=Nc2ccc3c(c2)OCO3)c1O	0.4	12.9	1.5	0.3	4.2	-0.5
COCn1c(-c2ccc(OC)cc2)nc2ccccc21	0.8	55.3*	1.6	1.5	3.5	-0.1
CN1C(=O)NC(c2ccccc2)C2=C1CN(c1ccc3ccccc3c1)C2=O (configuration not stated)	0.2	67.8*	2.0	0.6	1.0	0.0
C=CCn1c(=O)[nH]c2nc3cc(N=CN(C)C)c(C)cc3nc2c1=O	0.4	67.6*	2.7	-0.3	2.4	-0.8
COc1ccccc1CNS(=O)(=O)c1c(C(=O)N2CCCCC2)c(C)n(C)c1C	0.3	0.0	-1.4	0.3	1.3	-0.2
COc1ccc(NC(=O)Cc2c(Sc3ccccc3)c3ccccc3n2C)cc1	1.1	13.2	3.6	-0.6	0.3	0.2
COc1ncccc1-c1nnn(-c2ccccc2Br)n1	0.1	12.4	1.8	0.5	1.2	-0.8
SMILES	DAX1 inh-1	AHR activator	hcDAF-12 act	DAX1 inh-2	hgDAF-12 ag	ssDAF-12 act
COc1ccccc1NC(=O)CSc1nnc(-c2ccncc2)o1	0.5	3.9	0.4	0.7	2.6	-1.0
COc1ccc(-n2ncc3c(N4CCCCC4)ncnc32)cc1	·	-9.5	·	-4.6	·	·
Cc1ccccc1-c1cc2c(c3c1ccn3C)C1CCC2O1 (configuration not stated)	3.8*	·	0.9	·	-0.4	-1.3
CCCC/C(O)=C1\C(=O)CC(C)(C)CC1=Nc1ccc(N)cc1	0.8	1.4	0.1	6.0*	3.4	-1.1
Cc1ccc(NC(=S)N=Nc2c(O)[nH]c3ccccc23)cc1	-1.4	-5.1	-0.4	0.0	-4.2	-1.9
O=C(Nc1cccc2ccccc12)C(=O)C1C(=O)Nc2ccccc21 (configuration not stated)	-0.2	25.8	6.1*	0.1	2.5	-0.1
COC(=O)N/N=C/c1cn(Cc2ccc(Cl)cc2Cl)c2ccccc12	-1.4	70.6*	-3.0	-2.1	-4.5	-1.7
CCOc1ccc(S(=O)(=O)N2CCCC(C(=O)NCc3ccccn3)C2)cc1Cl (configuration not stated)	-0.5	-0.4	-0.7	-0.9	-2.0	-0.7
Cc1ccc(O)c(Nc2c3ccccc3nc3ccccc23)c1	-0.5	39.8	-0.7	-0.9	-1.7	-0.6
N#CCC(=O)Nc1ccc(C(=O)OCC(=O)NCCCc2ccccc2)cc1	-0.3	-1.0	-1.5	-1.5	2.2	-0.8
Cc1cccc(C)c1NC(=O)CCCSc1nnc(N)s1	0.2	1.9	-0.9	-0.2	-0.3	-1.9
Oc1[nH]c(N=C2N=c3ccccc3=N2)c2ccccc12	-0.7	58.5*	2.5	-1.0	1.0	0.6
C[C@H](CO)N1C[C@H](C)[C@@H](CN(C)S(=O)(=O)c2ccccc2)Oc2ccc(NC(=O)NC3CCCCC3)cc2C1=O	4.2*	-1.5	0.4	-0.8	-0.1	-0.4
Clc1ccccc1CNCc1ccncc1	-1.8	13.2	-2.5	-0.6	4.4	-1.7
CCc1nc2ccc(C(=O)Nc3ccc(Cl)c(Cl)c3)cn2c1N(C)Cc1ccc(OC)cc1	0.4	·	0.7	·	11.8*	-0.2
O=C(CSc1nc2ncc(Br)cc2[nH]1)Nc1ccc2c(c1)OCO2	-1.9	50.1*	-1.3	0.3	3.2	-1.5
Cc1[nH]nc2c1C(c1ccoc1)C(C#N)=C(N)O2 (configuration not stated)	-0.4	-0.2	-0.5	0.7	1.5	-0.8
Cc1nn(-c2ccccc2)c(C)c1/C=N/O	0.2	-1.1	-0.9	0.2	0.9	-0.8
CCNC(=O)COC(=O)CCNC(=O)c1ccc(Cl)cc1	0.8	-0.7	-1.0	2.6	-2.1	-1.1
O=C(CN(Cc1ccco1)C(=O)CCC(=O)Nc1ccccn1)NCCc1ccccc1	-1.2	6.1	-1.7	0.0	0.0	-1.0
O=C(c1cc2ccccc2oc1=O)N(Cc1ccco1)C1CCS(=O)(=O)C1 (configuration not stated)	1.5	0.0	4.8	0.9	12.9*	0.3

Source: PubChem BioAssay
